# Screening results as filed in PubChem BioAssay.
# Compounds with a hit are over-represented: about 4.9% of the library has one in this group of screens.
# HSP90 inh: HSP90 refolding inhibition in rabbit reticulocyte lysate | luciferase refolding luminescence, 3 h | inhibition, % at 5.6 µM | 0.91% of 290,000 active | AID 1789;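 active = inhibition above the screen-wide mean plus 3 SD, computed separately per campaign, cut at about 16% in these data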;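 also: 0% = DMSO wells and 100% = 60 µM geldanamycin wells; inhibitors lower the luminescence because luciferase stays unfolded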
# dFosB act-1: mouse delta FosB homodimer activation. AID 493131. purified delta FosB, TAMRA-CDK5 oligo fluorescence polarization; percent of positive-control signal above neutral wells. 0.99% of 340,000 active. activation, % at 25 µM;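 active = mean activation above about 17%, with every replicate also reaching it, limit read from the data, passing the limit was not always enough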
# Target sequence (P13346 whole entry, looked up): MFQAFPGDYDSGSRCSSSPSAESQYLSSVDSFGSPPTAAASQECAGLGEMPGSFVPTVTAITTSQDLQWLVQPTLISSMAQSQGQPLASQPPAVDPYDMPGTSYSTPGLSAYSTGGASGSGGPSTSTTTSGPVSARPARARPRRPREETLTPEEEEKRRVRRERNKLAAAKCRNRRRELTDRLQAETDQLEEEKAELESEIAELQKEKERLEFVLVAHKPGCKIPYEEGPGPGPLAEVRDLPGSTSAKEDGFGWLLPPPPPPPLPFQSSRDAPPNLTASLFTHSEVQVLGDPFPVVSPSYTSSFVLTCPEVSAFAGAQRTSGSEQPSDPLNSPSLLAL
# Platelet DG rel: platelet dense granule release activity; AID 1663; inhibition, %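 (compounds screened at 7.5 µM in platelet-rich plasma)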; 0.22% of 300,000 active; human platelet-rich plasma, SFLLRN dense granule ATP release, luminescence;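 active = mean replicate score, as percent of positive control, at or above 50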
# HSF1 inhib: HSF1 inhibition; NIH3T3-HGL HSE-luciferase, MG132-induced, luminescence 8 h; active compounds read low; activity change, negative = inhibition, % at 7.5 µM (by protocol); 0.77% of 300,000 active;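 active = more than half of replicate wells show activity change below -50%, luminescence cut by over half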;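 also: luciferase reports HSF-1 transcriptional activity via heat shock element; 0% = median of DMSO wells and -100% = zero luminescence signal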
# MPTP inh: blocks calcium-induced mitochondrial swelling; isolated mouse mitochondria, Ca2+ swelling absorbance, 30 min; inhibition, % at 10 µM; 1.4% of 360,000 active; AID 602449;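 active = inhibition of 50% or more, scaled per plate between neutral and stimulator controls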;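 also: 0% = DMSO wells given calcium and 100% = 1 mM EGTA wells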
# HSF1 activator: increases HSF-1 driven luciferase reporter signal | 1.7% of 300,000 active | NIH3T3-HGL HSF-1 luciferase reporter, MG132, 8 h; 100% = twice DMSO control signal | AID 504408 | activation, % at 9 µM;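 active = mean replicate activation of at least 50% with a set share of replicates each reaching 50%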;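 also: 0% = median of the neutral control wells and 100% = twice that signal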
# dFosB act-2: activators of mouse delta FosB homodimer DNA binding | activation, % at 24.9 µM | 2,400 tested, under 10 active | purified delta FosB, TAMRA-CDK5 oligo fluorescence polarization; normalised: neutral wells 0, positive control 100 | shares compounds with dFosB act-1;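 active = highest replicate activation at or above 34% and every replicate reaching that threshold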;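 also: higher polarization means more probe DNA bound by delta FosB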
# * hit, by the source's call; ? = inconclusive; · = not tested or not shown.
SMILES,HSP90 inh,dFosB act-1,Platelet DG rel,HSF1 inhib,MPTP inh,HSF1 activator,dFosB act-2
CC(C)CCNC(=O)CCSCCC(=O)NCCC(C)C,-2,1,-3,-1,0,-1,·
CCOC(=O)c1c(C)[nH]c(C)c1C(=O)CSc1nc2ccccc2n1CCC#N,-7,6,20,-5,-1,-3,·
CCOc1ccc(C(C(=O)NCC2CCCO2)N(Cc2cccs2)C(=O)c2snc(C(N)=O)c2N)cc1 (configuration not stated),-1,21*,-13,?,-1,-45,6
O=C(CSc1nnnn1-c1ccccc1)Nc1ncc(Cc2ccccc2Cl)s1,2,39*,4,6,3,9,0
COc1ccc(C(=O)CC(=O)C(=O)Nc2cc(C)ccc2C)cc1,-4,-2,-11,3,2,11,·
CCOC(=O)c1ccc(NC(=O)CN2CCN(C(=O)C3CCCO3)CC2)cc1 (configuration not stated),-2,-4,-7,-12,0,-26,·
CC(C)Cc1csc(NC(=O)c2ccc(Br)cc2)c1C(=O)O,0,0,-5,-1,6,7,·
COc1ccc(NC(=O)c2cccs2)cc1,-2,-10,-7,7,-12,39,·
COc1ccc(-c2nnn(CC(=O)NCc3ccc4c(c3)OCO4)n2)cc1OC,0,29*,-10,-2,-1,2,5
O=C(Nc1cc(Br)ccc1O)c1cc(-c2cccs2)on1,1,49*,14,1,2,24,-4
O=C(Nc1nc(-c2ccccc2)cs1)c1ccc2c(=O)n3c(nc2c1)CCCCC3,2,18*,9,-2,12,-6,5
CCOc1ccc(-c2nnn(CC(=O)NCc3ccc(F)cc3)n2)cc1OCC,1,41*,14,1,3,-4,-5
Cc1ccc(-c2cc(C(=O)N/N=C/c3ccc(Cl)cc3)n[nH]2)o1,13,27*,4,-1,-1,-8,1
CC1(C)CC(=O)C2=C(C1)Nc1ccccc1NC2c1ccc(F)cc1 (configuration not stated),3,-3,0,-2,1,-1,·
O=C(/C=C/c1ccncc1)c1ccc2c(c1)OCCO2,4,-2,-3,-1,-2,4,·
O=C(COC(=O)c1cc(Cl)ccc1O)Nc1ccc2c(c1)OCCO2,·,30*,·,·,0,·,1
CC(C)COc1ccc(-c2nn(-c3ccccc3)cc2C(=O)Nc2nccs2)cc1,4,39*,-11,-3,3,12,1
CSCCC(NC(=O)c1ccccc1)C(=O)N1CCN(C(c2ccccc2)c2ccccc2)CC1 (configuration not stated),3,-3,0,-2,0,10,·
Cc1nn(Cc2ccccc2)c(C)c1CNC(=O)[C@H](C)N=C1NS(=O)(=O)c2ccccc21,·,-4,·,·,-2,·,·
NC(=O)c1ccc(NC(=O)COC(=O)c2cc3ccccc3cc2O)cc1,·,36*,·,·,1,·,1
C#CCOCCOCCOCCNc1nc(N2CCN(C(=O)[C@H]([C@@H](C)CC)n3cc([C@@H](N)CC(C)C)nn3)CC2)nc(N2CCN(C(=O)[C@H]([C@@H](C)CC)n3cc([C@@H](N)CC(C)C)nn3)CC2)n1,5,31*,1,-5,19,-5,0
O=C(NNC(=O)c1c(O)c2ccccc2[nH]c1=O)c1ccccc1,-1,83*,5,1,-1,8,0
Nc1nonc1-n1nnc(C(=O)N/N=C/c2c(Cl)cccc2Cl)c1CSC1=NCCS1,3,27*,4,6,2,6,2
Cc1sc2cc3c(c(C(=O)c4ccccc4)[n+]2c1C)-c1cccc2cccc-3c12,3,·,-3,-44,·,-38,·
C/C(=N\NC(=S)NC1CCCCC1)c1ccc(C#N)cc1,4,36*,1,-1,3,18,6
Cc1ccc(S(=O)(=O)Nc2ccc3cn[nH]c3c2)c(C)c1,·,3,·,·,0,·,·
Cc1cc(NC(=O)CN2CCc3ccccc3C2)nc2c1c(=O)oc1ccccc12,6,31*,-15,-1,-1,4,0
CCOC(=O)c1sc(NC(=O)CSc2ccccn2)c(C#N)c1C,-2,1,1,-3,3,-6,·
